Data from PubChem BioAssay (NCI).
About 79,000 compounds went through this panel and 15% of them were active in at least one assay; those are over-represented in the sample as a whole. Values without a mark were called inactive. Activity calls are given as the source filed them. Cut-off read from the data, not from the text of the source: active = growth inhibition above about 70%; inactive = the rest.

Experiment: NCI Yeast Anticancer Drug Screen. Data for the mlh1 rad18 strain (AID 175)
Settings: S. cerevisiae mlh1 rad18 strain growth inhibition; at 50.0 µM (retest, dose inferred, filed as 5.0); active compounds read high
Procedure, shortened: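 Yeast w/ defined DNA-repair lesions; compound exposure; growth vs vehicle controls → % inhibition.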

| SMILES | growth inhibition |
| --- | --- |
| Cc1[nH]nc(-c2ccon2)c1N=O | 93% (active) |
| O=C(O)CCC(=O)c1ccc(C2CCCC2)c2ccccc12 | 11% |
| CC12CC(Br)(Br)C(=O)C3C1CCCC32 | 79% (active) |
| O=[N+]([O-])c1ccc(NSc2ccccc2)cc1 | 99% (active) |
| CCC1CCC(CC)C1=O (stereo not drawn) | 7% |
| Cc1cc(C(C)(CC(C)C)c2ccc(O)c(C)c2)ccc1O | 100% (active) |
| N#CC1C(=O)SC2c3ccccc3C(=O)c3ccccc3C12 (stereo not drawn) | 58% |
| COc1ccc(C2C3=C(CCCC3=O)Oc3cc4c(cc32)OCO4)cc1 (stereo not drawn) | 91% (active) |
| CCC(c1cccc(O)c1)C(CC)c1cccc(O)c1 (stereo not drawn) | 55% |
| CCCCCCCCCCCC1C(C#N)C(=O)NC(=O)C1C#N (stereo not drawn) | 90% (active) |
| O=C(NNC(=O)c1cccc(C(=O)NNC(=O)c2ccc(Cl)c(Cl)c2)n1)c1ccc(Cl)c(Cl)c1 | 71% (active) |
| CCOC(=O)CCC(NC(=O)c1ccc(NC(OC)c2nc3cc(C(F)(F)F)ccc3nc2-c2ccccc2)cc1)C(=O)OCC (stereo not drawn) | 92% (active) |
| CCOC(=O)c1c(C)[nH]c(CO)c1C | 13% |
| S=C(NC(=S)Nc1ccc(Cl)cc1)Nc1ccc(Cl)cc1 | 10% |
| O=S(=O)(c1ccc(OCC(O)COc2ccc(S(=O)(=O)c3ccc(OCC4CO4)cc3)cc2)cc1)c1ccc(OCC2CO2)cc1 (stereo not drawn) | 29% |
| C=C(C)C(=O)OC1CC2=CC(CC3(C)OC3C3OC(=O)C(=C)C13)OC2=O (stereo not drawn) | 51% |
| c1ccc2c(c1)C[n+]1ccc3ccccc3c1-c1c3ccccc3cc[n+]1C2 | 21% |
| CCN(CC)CCOC(=O)Cc1cccc2c(=O)cc(-c3cccs3)oc12 | 16% |
| C=C1C(=O)OC2C/C(C)=C/CC/C(C)=C/CCC3(COC(C)=O)OC3CC12 (stereo not drawn) | 98% (active) |
| CN1C=CC(C(O)(c2ccccc2)c2ccccc2)CC1 (stereo not drawn) | 5% |
| OCc1cccc2c1Oc1ccccc1S2 | 71% (active) |
| COC(=O)c1[nH]c(=O)c(C#N)c(C(=O)OC)c1C(=O)c1ccc(Cl)c(Cl)c1 | 90% (active) |

Same assay, conditions: S. cerevisiae mlh1 rad18 strain growth inhibition; at 50.0 µM; active compounds read high

| SMILES | growth inhibition |
| --- | --- |
| N#Cc1c(SCc2ccc(Cl)cc2)nsc1Nc1ccc(Cl)cc1 | 86% (active) |
| CC(CO)(Nc1ccc([N+](=O)[O-])cc1[N+](=O)[O-])C(=O)O (stereo not drawn) | 97.5% (active) |
| O=[N+]([O-])/C(C(Cl)=C(Cl)Cl)=C(/Nc1ccccc1)Sc1ccccc1 | 84.8% (active) |
| CC(SCc1ccccc1)C(=O)O (stereo not drawn) | -44.5% |
| O=C1C2(Cl)C(Cl)=C(Cl)C1(Cl)C1(Cl)C(Cl)=C(Cl)C(=O)C21Cl (stereo not drawn) | 61.2% |
| O=C(CNC(=O)c1ccccc1)Oc1c(Cl)c(Cl)c(Cl)c(Cl)c1Cl | 77.5% (active) |
| CN(C)c1nc(NNS(=O)(=O)c2ccc(N)cc2)nc(N(C)C)n1 | 3.85% |
| CC1(C(Cl)(Cl)Cl)C=CC(O)(C#CC2(O)C=CC(C)(C(Cl)(Cl)Cl)C=C2)C=C1 (stereo not drawn) | 97.8% (active) |
| COCCN1C(=O)C2c3[nH]c4ccccc4c3C3CCC(C(C)(C)C)CC3C2C1=O (stereo not drawn) | 94.5% (active) |
| Cc1nc(N)sc1N=Nc1cccc(Cl)c1Cl | 84.2% (active) |
| ClC1=C(Cl)C2c3ccccc3C1c1ccccc12 | 95.7% (active) |
| C=C/C=C/CC=C | 59.9% |
| C/C(=N\NC(=S)NCc1ccccc1)c1nccnc1C | 91.7% (active) |
| COC(=O)c1cc(OC)c(OC)c(OC)c1 | 0.25% |
| Nc1nc2c(ccc3ccccc32)s1 | 57.6% |
| N=C(N)c1ccc(N=Nc2cc(/C=C/c3ccccc3)ccc2O)cc1 | 98.8% (active) |
| O=C1NC(=O)N(c2ccc([N+](=O)[O-])cc2)C1=O | 10.2% |
| O=C(Nc1cc(Cl)cc(Cl)c1)OCCCl | 92.5% (active) |
| Cc1[nH]nc(-c2ccon2)c1N=O | 58.4% |
| O=C(O)CCC(=O)c1ccc(C2CCCC2)c2ccccc12 | 86.6% (active) |
| CC12CC(Br)(Br)C(=O)C3C1CCCC32 | 87% (active) |
| O=[N+]([O-])c1ccc(NSc2ccccc2)cc1 | 88.2% (active) |
| CCC1CCC(CC)C1=O (stereo not drawn) | 43.2% |
| Cc1cc(C(C)(CC(C)C)c2ccc(O)c(C)c2)ccc1O | 91.3% (active) |
| N#CC1C(=O)SC2c3ccccc3C(=O)c3ccccc3C12 (stereo not drawn) | 69.8% |
| COc1ccc(C2C3=C(CCCC3=O)Oc3cc4c(cc32)OCO4)cc1 (stereo not drawn) | 98.2% (active) |
